Screens from PubChem.
Only a selection was taken, and hits are over-represented in it overall.
Methyltransferases: Primary Screen for Target Class Profiling of Small Molecule Inhibitors of Methyltransferases; purified enzyme, MTase-Glo SAH luminescence; active compounds read low; calls only at 40 µM; 25,000 tested, 3.9% active; AID 1745853, 2022; call rule not given here
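Each enzyme was assayed with SAM and its substrate. SAH formation detected by MTase-Glo luminescence; single-point 40 uM screen[…].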
Numbers without * were called inactive. % is scaled to controls: 0 for no effect and ±100 for the full control effect.

CC(C)CCNC(=O)C1c2c(n(C)c3ccccc23)SCC(=O)N1CCc1ccc(Cl)cc1 (configuration not stated) was read as Methyltransferases inactive.
Screening O=S(=O)(O)c1ccc(Nc2ncnc3c2ncn3[C@@H]2O[C@H](CO)[C@@H](O)[C@H]2O)cc1 returned Methyltransferases inactive.
For Cc1ccc(Cn2c(=O)c3ccccc3n3c(CCC(=O)N4CCN(c5ccccc5)CC4)nnc23)cc1 the results were Methyltransferases inactive.
For CCCn1ncc(CN2CCCC23CCN(c2ncccn2)CC3)c1C the results were Methyltransferases inactive.
CCOc1ccc(CCNC(=O)C(CC)n2ccc3cc(S(=O)(=O)N4CCCCC4)ccc32)cc1 (configuration not stated) was read as Methyltransferases inactive.
Screening COc1ccc(Br)cc1CNC(=O)c1ccc(N2C(=O)Cn3c(cc4sccc43)C2=O)cc1 returned Methyltransferases inactive.
For O=S(=O)(Nc1cccc(F)c1)c1cccc(-c2nc(-c3ccccc3)no2)c1 the results were Methyltransferases inactive.
Screening COCCOC(=O)C1=C(C)NC(C)=C(C(=O)OC(C)C)C1c1cccc([N+](=O)[O-])c1 (configuration not stated) returned Methyltransferases inactive.
CN1C(=O)c2cc(C(=O)NCCN3CCOCC3)nn2CC1(C)C(=O)NCc1ccccc1 (configuration not stated) was read as Methyltransferases inactive.
Screening CC1(C(=O)NC2CCCCCCC2)Cn2c(cc3occc32)C(=O)N1CCN1CCCCCC1 (configuration not stated) returned Methyltransferases inactive.
Screening CC(C)OCCCn1c(=O)c2ccccc2n2c(SCC(=O)Nc3cc(F)ccc3F)nnc12 returned Methyltransferases inactive.
Screening Cn1cncc1C(N)(c1ccc(Cl)cc1)c1ccc2c(c1)c(-c1cccc(Cl)c1)cc(=O)n2C (configuration not stated) returned Methyltransferases active.
`CC1=CC(=O)C2C(C)(C)CCC[C@]2(C)[C@H]1CC[C@H](C)CC(=O)O` (some centres not stated) gave Methyltransferases inactive.
Cc1ccc2n1CCN(C(=O)Nc1ccc(F)c(Cl)c1)C2C(C)C (configuration not stated) was read as Methyltransferases inactive.
CCCC1c2cccn2CCN1C(=O)Nc1cc(Cl)ccc1OC (configuration not stated) was read as Methyltransferases inactive.
For c1ccc(-c2oc3ncnc(NC[C@@H]4CCCO4)c3c2-c2ccccc2)cc1 the results were Methyltransferases active.
For CCOC(=O)C1(CCOc2ccccc2)CCN(Cc2ccc(O)c(Cl)c2)CC1 the results were Methyltransferases inactive.
Screening CN(C(=O)CN1CCCn2nc(C(=O)NCc3ccc(Cl)cc3)cc2C1=O)c1ccccc1 returned Methyltransferases inactive.
`CCCN1C(=O)c2c(-n3cccc3)c3cc(C)ccc3n2CC1(C)C(=O)NCCC(C)C` (configuration not stated) gave Methyltransferases inactive.
`CN1c2cc(C(=O)NC3CCCCCC3)ccc2C(=O)N2CCCC21` (configuration not stated) gave Methyltransferases inactive.
Screening CCCn1c(=O)c2ccc(C(=O)NC(C)C)cc2n2c(=O)n(CC(=O)Nc3ccccc3C)nc12 returned Methyltransferases inactive.
`CC(=O)O[C@H]1[C@H](OC(=O)C(C)C)[C@]2(C)OC3(CC[C@]2(C)[C@H]2CCC[C@]4(CO4)[C@]12C)COC(=O)C3` (some centres not stated) gave Methyltransferases inactive.
`C=CC(=O)Nc1cccc(Nc2nc(Nc3ccc(NC4CN(CCF)C4)cc3OC)ncc2C(F)(F)F)c1` gave Methyltransferases inactive.
For c1ccc(CCCN2CC[C@H](c3nc4ccccc4s3)C2)cc1 the results were Methyltransferases inactive.
`Cn1c(=O)n(C)c2cc(NS(=O)(=O)c3ccc(N4CCCC4=O)cc3)ccc21` gave Methyltransferases inactive.
COc1ccccc1CNC(=O)c1ccc2c(=O)nc3c(-c4ccccc4F)n[nH]n3c2c1 was read as Methyltransferases inactive.
For Fc1cccc(-c2nnn3c2nc(NCc2ccc4c(c2)OCO4)c2cc(Cl)ccc23)c1 the results were Methyltransferases inactive.
Screening COc1ccc(-c2n[nH]n3c2nc(=O)c2ccc(C(=O)NCc4ccccc4F)cc23)cc1 returned Methyltransferases inactive.
CC(C)CCn1c(=O)c2ccccc2n2c(SCC(=O)NCc3ccc(Cl)cc3)nnc12 was read as Methyltransferases inactive.
O=C(NCc1ccccc1)c1ccc2c(=O)n(-c3cccc(C(F)(F)F)c3)c(=S)[nH]c2c1 was read as Methyltransferases inactive.
`Cc1ccc(Cl)cc1NC(=O)CSc1nnc2n(CCC(C)C)c(=O)c3ccccc3n12` gave Methyltransferases inactive.
O=C1NC(=O)C(c2c[nH]c3ccccc23)=C1c1c[nH]c2ccccc12 was read as Methyltransferases active.
COc1ccc(-c2nnc3n(CCCOC(C)C)c(=O)c4ccccc4n23)c(O)c1 was read as Methyltransferases inactive.
Cc1sc2c(c1C)C(c1ccc(Cl)cc1)=N[C@H](CC(=O)NCCCCNC(=O)COc1cccc3c1C(=O)N([C@H]1CCC(=O)NC1=O)C3=O)c1nnc(C)n1-2 was read as Methyltransferases active.
For Cc1cc2c(C(C)C)c(O)c(O)c(C=O)c2c(O)c1-c1c(C)cc2c(C(C)C)c(O)c(O)c(C=O)c2c1O the results were Methyltransferases active.
`COc1ccc2c(c1)CCC1C2CC[C@@]2(C)C1CC[C@@H]2NCCCCCCN1C(=O)CCC1=O` (some centres not stated) gave Methyltransferases inactive.
`CCOc1ccc(CN2C(=O)c3cc4ccccc4n3CC2(C)C(=O)NCc2ccccc2OC)cc1OC` (configuration not stated) gave Methyltransferases inactive.
CN(C)CCNC(=O)c1cccn2c(=O)c3cc4ccccc4cc3nc12 was read as Methyltransferases active.
`O=c1c2ccccc2n2c(=O)n(Cc3ccc(F)cc3)nc2n1CCc1ccccc1` gave Methyltransferases inactive.
Screening CC1(C)CC[C@]2(C(=O)O[C@@H]3O[C@H](CO)[C@@H](O)[C@H](O)[C@H]3O)CC[C@]3(C)C(=CCC4[C@@]5(C)C[C@@H](O)[C@H](O)[C@@](C)(CO)C5[C@H](O)C[C@]43C)C2[C@@H]1O (some centres not stated) returned Methyltransferases active.
For CC1=CC(=O)CC(C)(C)[C@H]1/C=C/C(CO)O[C@@H]1O[C@H](CO)[C@@H](O)[C@H](O)[C@H]1O (some centres not stated) the results were Methyltransferases inactive.
For COc1cccc(CNC(=O)c2ccc3c(=O)nc4c(-c5ccc(Cl)cc5)n[nH]n4c3c2)c1 the results were Methyltransferases inactive.
O=C(CCCc1nnc2n3nc(-c4ccccc4)nc3c3ccccc3n12)NCCN1CCCC1 was read as Methyltransferases active.
For CC(C)(O)/C=C1/C(=O)C(C)(C)C(=O)C(C)(C)C1(O)O[C@@H]1O[C@H](COC(=O)c2cc(O)c(O)c(O)c2)[C@@H](O)[C@H](O)[C@H]1O (some centres not stated) the results were Methyltransferases active.
For Nc1ncnc2c1nc(N)n2[C@@H]1O[C@H](CO)[C@@H](O)[C@H]1O the results were Methyltransferases inactive.
Screening COc1ccc(OC)c(CCN2C(=O)c3cc4ccccc4n3CC2(C)C(=O)NC2CCCC2)c1 (configuration not stated) returned Methyltransferases inactive.
Screening CCCCN1C(=O)c2cc(C(=O)Nc3cc(C)ccc3OC)nn2CC1(C)C(=O)NC1CCCC1 (configuration not stated) returned Methyltransferases inactive.
CCN(CC)CCCNC(=O)CCc1nnc2n(Cc3ccc(Cl)cc3)c(=O)c3ccccc3n12 was read as Methyltransferases active.
Screening O=C(/C=C/c1ccc(O)c(O)c1)OCCc1ccccc1 returned Methyltransferases inactive.
`COc1ccc(-c2nc(N3CCOCC3)cc3c2CN(Cc2ccccc2)C3=O)cn1` gave Methyltransferases inactive.
`CCC(NC(C)C)C(O)c1ccc(O)c(O)c1` (configuration not stated) gave Methyltransferases inactive.
